PubChem BioAssay AID489028 (Sanford-Burnham Center for Chemical Genomics, 2010)
About 5,600 (56%) of roughly 10,000 compounds were called active. No stated cut-off is given here; in the data, active means inhibition above about 40%; inactive means the rest. The set was probably picked from earlier hits. Not all results are given here.

These molecules were tested against Protein Mdm4 (Homo sapiens) + E3 ubiquitin-protein ligase Mdm2 (Homo sapiens) (UniProt O15151+Q00987) (assay: inhibition of human Mdm2/MdmX pairing – luminescence, single concentration, confirmation (AID 489028)). Settings: Mdm2-MdmX binding, luminescent assay; at 8 µM; active compounds read high.
Chain of Protein Mdm4 (Homo sapiens) + E3 ubiquitin-protein ligase Mdm2 (Homo sapiens) (O15151 whole entry, looked up): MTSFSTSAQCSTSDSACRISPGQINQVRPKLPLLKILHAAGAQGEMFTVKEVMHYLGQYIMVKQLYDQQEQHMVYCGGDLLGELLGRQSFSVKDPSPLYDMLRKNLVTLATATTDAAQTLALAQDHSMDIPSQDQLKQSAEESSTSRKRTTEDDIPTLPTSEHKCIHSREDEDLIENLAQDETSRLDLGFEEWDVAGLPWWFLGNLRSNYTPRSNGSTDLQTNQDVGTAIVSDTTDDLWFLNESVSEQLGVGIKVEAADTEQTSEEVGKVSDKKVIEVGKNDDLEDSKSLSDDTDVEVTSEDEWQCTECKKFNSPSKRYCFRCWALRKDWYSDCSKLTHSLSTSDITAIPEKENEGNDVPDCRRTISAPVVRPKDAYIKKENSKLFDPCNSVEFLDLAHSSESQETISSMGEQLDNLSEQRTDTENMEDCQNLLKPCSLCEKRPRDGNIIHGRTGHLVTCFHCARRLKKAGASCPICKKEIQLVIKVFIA
Chain of Protein Mdm4 (Homo sapiens) + E3 ubiquitin-protein ligase Mdm2 (Homo sapiens) (Q00987 whole entry, looked up): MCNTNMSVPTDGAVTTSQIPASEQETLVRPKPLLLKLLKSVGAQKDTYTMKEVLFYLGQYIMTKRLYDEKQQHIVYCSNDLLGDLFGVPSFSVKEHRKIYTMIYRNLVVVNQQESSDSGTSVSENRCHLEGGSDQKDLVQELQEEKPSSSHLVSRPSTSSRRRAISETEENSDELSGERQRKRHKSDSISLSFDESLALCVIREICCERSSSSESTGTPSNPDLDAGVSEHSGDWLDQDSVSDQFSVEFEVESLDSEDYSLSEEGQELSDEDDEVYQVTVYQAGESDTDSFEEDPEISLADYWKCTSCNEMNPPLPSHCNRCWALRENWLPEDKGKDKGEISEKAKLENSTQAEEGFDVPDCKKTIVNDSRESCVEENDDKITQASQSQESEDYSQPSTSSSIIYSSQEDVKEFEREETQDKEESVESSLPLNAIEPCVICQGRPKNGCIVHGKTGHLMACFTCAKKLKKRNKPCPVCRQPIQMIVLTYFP

| SMILES | inhibition |
| --- | --- |
| CSc1nnc(NC(=O)c2nc(S(=O)(=O)Cc3ccc(C)cc3)ncc2Cl)s1 | 99% (active) |
| c1ccc(C2CCC(N3CCC(N4CCCCC4)CC3)CC2)cc1 (stereo not drawn) | 86.5% (active) |
| Cc1nc(/N=C(\N)NC(=O)NC2CCCCC2)nc2ccccc12 | 43.9% (active) |
| CCNS(=O)(=O)c1ccc(NC(=O)Nc2cccc(C(F)(F)F)c2)cc1 | 42.4% (active) |
| O=C(Oc1c(-c2ccco2)oc2ccccc2c1=O)c1cccnc1 | 37.6% (inactive) |
| COc1cccc2sc(N(CCCN(C)C)C(=O)C(c3ccccc3)c3ccccc3)nc12 | 86.2% (active) |
| Cn1c(=O)n(C)c2cc(C(=O)Nc3ccc4c(c3)OCO4)ccc21 | 47.6% (active) |
| O=C(/C=C/c1ccc(OCc2c(F)cccc2Cl)cc1)N1CCOCC1 | 66.7% (active) |
| COc1ccc2nc(Nc3nc4ccc(NC(C)=O)cc4s3)sc2c1 | 35.2% (inactive) |
| CCCCC(O)(CCCC)C(=O)NN(C(=O)CCl)c1ccccc1 | 57.1% (active) |
| Cc1c(/C=N\NC(=O)c2cc3ccccc3o2)c2ccccc2n1C | 54.4% (active) |
| CC[C@H]1CN2CCc3cc(OC)c(OC)cc3[C@@H]2C[C@@H]1C[C@H]1NCCc2cc(OC)c(OC)cc21 | 99.8% (active) |
| Cc1cccc2sc(N(CCCN(C)C)C(=O)CCS(=O)(=O)c3ccccc3)nc12 | 52% (active) |
| CCCC(=O)Nc1nc2ccc(NC(=O)c3cccnc3)cc2s1 | 48.4% (active) |
| CN(C)CC(O)COc1ccc(C(C)(C)c2ccc(OCC(O)CN(C)C)cc2)cc1 (stereo not drawn) | 89.7% (active) |
| O=C(CCCCCn1c(=S)[nH]c2cc3c(cc2c1=O)OCO3)N1CCN(c2ccc(F)cc2)CC1 | 36.2% (inactive) |
| C[C@@H]1C[C@@H]2O[C@H]2/C=C\C=C\C(=O)Cc2c(Cl)c(O)cc(O)c2C(=O)O1 | 54.2% (active) |
| CCOc1ccc(C2c3[nH]c4ccccc4c3CCN2Cc2cccn2-c2ncccn2)cc1 (stereo not drawn) | 32.3% (inactive) |
| CN(C)CCCN(C(=O)c1ccc(S(=O)(=O)N2CCCCCC2)cc1)c1nc2ccc(Br)cc2s1 | 21.9% (inactive) |
| CC(=O)Nc1nc(C)c(-c2csc(Nc3ccc(S(N)(=O)=O)cc3)n2)s1 | 44.5% (active) |
| Cc1nn(-c2ccccc2)c2sc(C(=O)N(Cc3ccco3)C(C)C(=O)NC(C)(C)C)cc12 (stereo not drawn) | 12.8% (inactive) |
| N#Cc1ccc(C(=O)Nc2nc(-c3cccs3)c(C(=O)C(F)(F)F)s2)cc1 | 86.9% (active) |
| Cc1ccc(C(=O)Nc2sc(Cc3ccc4c(c3)OCO4)c(C)c2C(N)=O)cc1 | 40% (inactive) |
| O=C(/C=C/c1ccc(Cl)c([N+](=O)[O-])c1)c1ccc(O)cc1 | 85.4% (active) |
| COc1cc2c(cc1OC)C(C)N(S(=O)(=O)c1cnc(Cl)c(Cl)c1)CC2 (stereo not drawn) | 58.1% (active) |
| CC(C)=CC(=O)Nc1nnc(-c2ccc(F)cc2)s1 | -17.9% (inactive) |
| Cc1ccc(-c2nc3ccccc3[nH]2)cc1NC(=O)c1sc2ccccc2c1Cl | 57.4% (active) |

| SMILES | inhibition |
| --- | --- |
| O=C(/C=C/c1ccc(Cl)c([N+](=O)[O-])c1)c1cccnc1 | 66.7% (active) |
| Oc1ccccc1N1CCN(c2ncnc3sc(-c4ccccc4)cc23)CC1 | 58% (active) |
| COc1ccc(-c2n[nH]c(C)c2-c2ccc(OC)c(OC)c2)c(O)c1 | 50.9% (active) |
| Oc1c(CN2CCCC2)cc(COCc2ccccc2)c2cccnc12 | 66% (active) |
| Cc1cc(C)c2c(-c3ccc(F)cc3)c(C#N)c(=O)n(C)c2n1 | 12% (inactive) |
| COc1ccc2cc1Oc1ccc(cc1)C[C@H]1c3cc(c(OC)cc3CCN1C)Oc1c(O)c(OC)cc3c1[C@H](C2)N(C)CC3 | 100% (active) |
| COc1cc(C(=O)NCc2nnc(SCC(=O)Nc3nc4ccc(C)cc4s3)o2)cc(OC)c1OC | -0.1% (inactive) |
| CN1CCN(C2Cc3ccc(Cl)cc3Sc3ccc(F)cc32)CC1 (stereo not drawn) | 27.8% (inactive) |
| CCN1CCN(c2nc(Nc3cc(OC)ccc3OC)nc(Nc3cc(OC)ccc3OC)n2)CC1 | 12.1% (inactive) |
| CCCc1nc(NCc2ccc3c(c2)OCO3)c2nnn(Cc3ccccc3Cl)c2n1 | 62% (active) |
| CCn1cc(CN2CCC(C(=O)Nc3cccc(-c4cccc(Cl)c4)c3)CC2)cn1 | 31.9% (inactive) |
| O=C1NC(Nc2nc3ccccc3s2)(C(F)(F)F)C(=O)N1C1CCCCC1 (stereo not drawn) | 62.5% (active) |
| COc1cc(N=Cc2c(O)[nH]c3ccccc23)cc(OC)c1OC | 73.8% (active) |
| CC(C)Oc1c(Br)cc(Br)cc1/C=N/NC(N)=S | 15.2% (inactive) |
| Cc1ccc(Nc2cc(=O)n(C3CCCCC3)c(=O)[nH]2)cc1C | 19.4% (inactive) |
| CCN1C(=O)/C(=C\N2CCN(c3cccc(Cl)c3)CC2)SC1=S | 45.1% (active) |
| Cc1[nH]c(=O)c(C(=O)/C=C/c2ccccc2)c2c1CCCC2 | 99.5% (active) |
| CCOC(=O)N1CCN(C(=O)c2ccc(S(=O)(=O)c3ccc(C)cc3)c(NC(C)=O)c2)CC1 | 8.65% (inactive) |
| Cc1ccccc1NC(=O)CSc1nc2ccc(Nc3nc(N4CCOCC4)nc(N4CCOCC4)n3)cc2s1 | 35.7% (inactive) |
| CC(C)Cc1nc(Nc2ccc(S(=O)(=O)N3CCCC3)cc2)c2nnn(Cc3ccccc3)c2n1 | 36.1% (inactive) |
| O=C1[C@H]2[C@@H](c3ccc(F)cc3)N3C(=O)N(c4ccc(C(F)(F)F)cc4)C(=O)[C@@]3(Cc3ccccc3)[C@H]2C(=O)N1C1CCCCC1 | 100% (active) |
| Oc1ccccc1C1=NN(c2ccccc2)C(c2ccccc2)C1 (stereo not drawn) | 8.55% (inactive) |
| Cc1ccc(NC(=S)NC(NC(=O)Cc2cccc3ccccc23)C(Cl)(Cl)Cl)cc1 (stereo not drawn) | 11.2% (inactive) |
| CC1(C)Cc2nc3sc4c(SCC(=O)NC(c5ccccc5)c5ccccc5)ncnc4c3cc2CO1 | 2.85% (inactive) |
| Cc1ccc2sc(N(CCN(C)C)C(=O)/C=C/c3cccs3)nc2c1C | 4.55% (inactive) |
| COc1ccc(-c2ccc(Nc3ccc(S(=O)(=O)N4CCCC4)cc3)nn2)cc1OC | 53.5% (active) |
